This is a sample that favours compounds with a hit; in the whole collection about 11% have one here.
FBPA coupling cs – coupling enzyme interference in Giardia aldolase counter-screen | 290,000 tested, 0.67% active | coupling enzyme system counterscreen, AmpLite Red fluorescence | activity change, negative = inhibition, % at 58.2 µM, hits read low; in the data active = activity change below about -30%
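Final compound at 57.5 uM, incubated 10 min at RT with coupling enzyme reagent (glyceraldehyde-3-phosphate), then 20 min with substrate and AmpLite Red detection. Fluorescence read at 525/598 nm; tests interference with the coupling assay, not aldolase inhibition.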
Tau fluor cs – counter-screen for tau fibril formation inhibitors; tau K18 P301L Alexa594 fluorescence, heparin fibrillization; Potency, µM (titrated, usually from 57.7 µM), for inactives: at the highest dose activity change, negative = decrease; 280,000 tested, 0.93% active; note: potency is the fitted concentration of half-maximal effect; nearly all actives have a fitted effect of over 55% in size
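Human tau K18 P301L (15 uM unlabeled, 0.24 uM Alexa 594-labeled) in 100 mM sodium acetate pH 7 with 20 uM heparin, 6 hr at 37 C. ThT 30 uM added, 1 hr ambient; Alexa 594 FP and total fluorescence read at 555/632 nm.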
Tau fibril ThT – tau fibrillization inhibition (ThT binding); P10636; recombinant tau K18 P301L (four-repeat tau fragment), heparin-induced fibrillization, ThT fluorescence; Potency, µM (doses to about 57.4 µM), for the others: top-dose activity, negative = inhibition, hits mostly inhibitors; 270,000 tested, 2.1% active; note: potency is the fitted concentration of half-maximal effect; nearly all actives have a fitted effect of over 55% in size
Target sequence (P10636 561-689 P618L limits assumed): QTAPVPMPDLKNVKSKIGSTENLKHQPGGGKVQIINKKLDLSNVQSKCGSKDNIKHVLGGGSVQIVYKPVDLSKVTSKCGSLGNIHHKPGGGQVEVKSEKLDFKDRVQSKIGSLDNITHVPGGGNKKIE
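Tau K18 P301L fragment (15 uM unlabeled plus 0.24 uM Alexa 594-labeled) in 100 mM sodium acetate pH 7 with compound, fibrillization induced by 20 uM heparin for 6 hr at 37 C. Thioflavin T (30 uM) added, fluorescence read after 1 hr (ex 450, em 510 nm).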
Sfp inh – inhibitors of Bacillus subtilis Sfp phosphopantetheinyl transferase; 310,000 tested, 3.5% active; Potency, µM, for inactives: largest response in the series, negative = inhibition, hits mostly inhibitors; Biochemical Sfp PPTase activity, qHTS;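 note: the enzyme is Sfp with the accession as filed and its product quenches rhodamine fluorescence; potency is the fitted concentration of half-maximal effect; 0% = enzyme reaction without inhibitor and -100% = no enzyme wells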
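Fluorescence-quenching assay with 15 nM Sfp, 5 uM rhodamine-CoA and 12.5 uM BHQ-2-labelled ybbR peptide in pH 7.6 Hepes/MgCl2 buffer. Enzyme was pre-incubated with compound for 15 min at room temperature. Rate was taken from the 30-min fluorescence change (525/598 nm).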
G9a block – inhibitors of human histone lysine methyltransferase G9a; Q96KQ7; G9a H3K9 monomethylation, AlphaScreen, 2 h; Potency, µM (doses to about 102 µM), without a hit: at the top dose activity, negative = inhibition, usual class: inhibitors; 350,000 tested, 8.8% active; AID 504332; note: potency is the fitted concentration of half-maximal effect; nearly all actives have a fitted effect of over 75% in size
Target sequence (Q96KQ7 913-1193 limits assumed): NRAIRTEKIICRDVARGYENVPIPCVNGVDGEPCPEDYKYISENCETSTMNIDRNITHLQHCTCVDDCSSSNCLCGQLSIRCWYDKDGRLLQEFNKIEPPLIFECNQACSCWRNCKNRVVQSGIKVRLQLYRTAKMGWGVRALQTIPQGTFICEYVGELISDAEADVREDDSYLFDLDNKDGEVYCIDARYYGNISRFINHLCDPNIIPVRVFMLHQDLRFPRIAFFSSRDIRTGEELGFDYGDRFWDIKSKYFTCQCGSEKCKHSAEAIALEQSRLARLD
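Enzyme 20 nM + cpd, 15 min RT; add b-H3K9 pep 500 nM / SAM 20 uM; 2 h RT; anti-H3K9me1 Ab 0.5 ug/mL + SA donor / anti-rabbit acceptor beads 20 ug/mL each, 10 min; AlphaScreen read.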
Tau fibril FP – inhibitors of human tau fibril formation | 280,000 tested, 0.39% active | K18 P301L tau heparin fibrillization, Alexa594 FP, 6 h | Potency, µM (top dose mostly 57.7 µM), without a hit: at the highest dose activity, negative = inhibition, most hits filed as inhibitors; note: potency is the fitted concentration of half-maximal effect; nearly all actives have a fitted effect of over 55% in size
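Steps: dispense K18 P301L tau (15 uM plus 0.24 uM Alexa 594 tracer, final) in pH 7 sodium acetate; add compound; add heparin (20 uM final); incubate 6 hr, 37 C; add ThT (30 uM final); after 1 hr ambient, read FP.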
Numbers without * were called inactive; ? = inconclusive; . = no result given; ! = not confirmed by another sample; [ ] = another dose, or the depositor's remark. Unless noted, calls come from the whole dose curve; as a rule, active = well fitted curve in the direction sought with a large enough effect; inconclusive = small, poorly fitted or top-dose-only effect, or another doubt; inactive = no such curve, though single readings can be large; an effect the other way counts as inactive or inconclusive. Unless noted, % is set by controls: 0 for no effect and ±100 for the full control effect.

SMILES | FBPA coupling cs | Tau fluor cs | Tau fibril ThT | Sfp inh | G9a block | Tau fibril FP
O=Cc1[nH]c2ccccc2c1N(C(=O)CCl)c1ccccc1 | 2 | -27% | 32µM* | 9% | -35% | ?
O=C1OCCC1Sc1nnc(-c2ccc(F)cc2)n1Cc1ccccc1 (centres undefined) | 0 | 4% | 3% | 5% | -11%[59 µM] | -3%
CCCCC/C=C\C\C=C/C=C/C=C/[C@@H](SC[C@H](N)C(=O)O)[C@@H](O)CCCC(=O)O | . | -1% | 2% | 12% | 38%[59 µM] | -9%
Cn1c(C(=O)NCCc2ccccc2)cc2cc(S(=O)(=O)N3CCCCC3)ccc21 | . | -17% | -4% | . | 8%[59 µM] | 5%
O=C(CCN1C(=O)/C(=C/c2cccs2)SC1=S)N1CCCCC1 | 0 | . | . | -11% | 10µM* | .
COc1cc(OC)c(NC(=O)c2nn(C)c3c2COc2ccccc2-3)cc1Cl | . | -6% | -6% | . | 2.2µM* | -3%
Cc1ccc(CCN2CC(C(=O)NC(C)C)CC2=O)cc1 (centres undefined) | 0 | . | . | 9% | 23% | .
Cc1ccc2nc(NC(=O)CCn3cccc3)sc2c1 | 1 | -9% | -4% | 5% | 3% | -11%
O=C(Nc1ccc(F)cc1)c1ccc(-n2cnc3cccnc32)cc1 | . | -18% | ? | . | -1%[59 µM] | -3%
COc1ccc(NC(=O)C/C(C)=N/NC(=O)c2ccco2)c([N+](=O)[O-])c1 | -1 | . | . | -2% | 45µM* | .
CCOC(=O)C1=C(C)N=c2s/c(=C/c3cccc([N+](=O)[O-])c3O)c(=O)n2C1c1ccccc1 (centres undefined) | 6 | . | . | 50µM* | 2µM* | .
COC(=O)c1ccccc1N=Nc1c(N)n[nH]c1N | -5 | -13% | ? | -3% | -30% | 8%
CC1(OC(=O)C2CCCC2)C(=O)C=C2C=C(c3ccsc3)N(Cc3ccccc3)C=C2C1=O (centres undefined) | -17 | -5%[11.6 µM] | 10µM*! | -3% | -35%[59 µM] | ?
Cc1cc2ncc(-c3ccccc3)nc2cc1C | 0 | -12% | -23% | 5% | 7% | -7%
CC(C)COc1ccc(/C=C2/Sc3ccccc3C2=O)cc1 | -3 | -5% | 4.5µM* | -21% | 38%[59 µM] | 12%
Cc1nc(CCNC(=O)c2cc(COc3ccc(F)cc3Cl)on2)sc1C | 0 | ? | . | 40µM* | . | -7%
COc1ccc(C(=O)N/N=C/c2ccc(OC)c(CN3CCc4cc(OC)c(OC)cc4C3C)c2)cc1 (centres undefined) | 3 | -21% | ? | 100µM* | -25% | 1%
C(=C\c1ccco1)/C1=NN(c2ccccc2)C(c2ccco2)C1 (centres undefined) | -1 | ? | ? | 28µM* | -1%[59 µM] | -1%
CCC(=O)N1CCc2cc(S(=O)(=O)NCCC(=O)Nc3cc(C)ccc3OC)ccc21 | . | -11% | -3% | . | -36%[59 µM] | -9%
O=C(NN1C(=O)NC2(CCCCC2)C1=O)c1ccc(-c2ccccc2Cl)o1 | . | . | . | . | 0%[2.33 µM] | .
COc1ccc(S(=O)(=O)NCC(c2ccco2)N2CCOCC2)cc1OC (centres undefined) | . | -2% | -2% | . | 13µM* | -2%
Cc1ccc(F)cc1NC(=O)CN1C(=O)NC2(CCCc3ccccc32)C1=O (centres undefined) | . | . | . | . | -16% | .
Cc1ccc(-c2nc3c(c(SCC(=O)N4CCOCC4)n2)Cc2c(CO)cnc(C)c2O3)cc1 | -1 | . | . | 3% | 14µM* | .
N#C/C(=C\c1c[nH]c2ccccc12)C(=O)NC1CC1 | -11 | . | . | 0% | . | .
COC(=O)/C=C1/SC(=NC(=O)c2ccccc2)NC1=O | 5 | -4% | -13% | 28µM* | 22µM* | 2%
S=c1nn[nH]n1C12CC3CC(CC(C3)C1)C2 | 8 | -5% | -5% | ? | 1.4µM* | 0%
O=C(NCc1cccnc1)C1CCN(Cc2cc3ccccc3n2Cc2cccc(Cl)c2)CC1 | . | -19% | -15% | . | -31%[59 µM] | 6%
O=C1CCCc2nc(N3CCN(C(=O)c4ccco4)CC3)ncc21 | . | . | . | 7% | 29% | .
